# Cruzain inh Det – blocks cruzain activity in presence of Triton detergent. purified cruzain, Z-FR-AMC fluorescence, 0.01% Triton. Potency, µM, for inactives: max response, negative = inhibition, usual class: inhibitors. 200,000 tested, 0.43% active. AID 1478;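 note: plate controls were neutral wells for no effect and buffer without enzyme for full effect; nearly all actives have a fitted effect of over 40% in size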
# Target sequence (P25779 123-467 limits assumed): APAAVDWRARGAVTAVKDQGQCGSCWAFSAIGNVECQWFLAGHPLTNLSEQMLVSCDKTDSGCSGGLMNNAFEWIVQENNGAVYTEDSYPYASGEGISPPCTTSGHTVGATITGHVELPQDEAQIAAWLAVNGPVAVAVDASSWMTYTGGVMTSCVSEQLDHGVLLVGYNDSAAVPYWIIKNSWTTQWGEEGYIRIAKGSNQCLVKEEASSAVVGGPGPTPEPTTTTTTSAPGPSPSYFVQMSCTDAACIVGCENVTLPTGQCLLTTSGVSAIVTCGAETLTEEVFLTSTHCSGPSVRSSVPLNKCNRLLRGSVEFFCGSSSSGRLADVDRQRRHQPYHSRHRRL
#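 Purified cruzain (1.5 nM final) was preincubated with compounds for 15 min at room temperature in 100 mM sodium acetate pH 5.5, 5 mM DTT, 0.01% Triton X-100. Reaction started with 2 uM Z-FR-AMC; AMC fluorescence change over 60 s gave activity.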
# Cruzain inh noDet – inhibitors of Trypanosoma cruzi cruzain without detergent. purified cruzain, Z-FR-AMC fluorescence, no detergent. Potency, µM, for inactives: max response, negative = inhibition, actives largely listed as inhibitors. 200,000 tested, 2.3% active. AID 1476;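 note: plate controls were enzyme without inhibitor for no effect and buffer without enzyme for full effect; nearly all actives have a fitted effect of over 40% in size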
#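 Detergent-free condition (0.00005% Triton X-100) in acetate buffer pH 5.5 with DTT. 1.5 nM enzyme and compound were pre-mixed 15 min, then 2 uM Z-FR-AMC substrate added; reaction progress from fluorescence change between first and third reads (60 s).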
# * = called active by the depositor; ? = inconclusive; ! = not confirmed by another sample. Hits are enriched below; roughly 2.6% of the tested compounds scored in any of these assays. Calls come from the whole dose curve; as a rule, active = well fitted curve in the direction sought with a large enough effect; inconclusive = small, poorly fitted or top-dose-only effect, or another doubt; inactive = no such curve, though single readings can be large; an effect the other way counts as inactive or inconclusive. Potency is the fitted concentration of half-maximal effect.
SMILES,Cruzain inh Det,Cruzain inh noDet
CC1CCN(c2nc3ccccc3nc2N2CCC(C)CC2)CC1,7.5%,-7.2%
C=CCOc1ccc(CNC(C)(C)CO)cc1OC,0.4%,5.9%
CN(C)c1cc(-c2cccc(NS(C)(=O)=O)c2)ncn1,12.6µM*,15.8µM*
Cc1c(/C=N/NC(=O)CNc2ccccc2)c2ccccn2c1C(=O)c1ccc(Cl)cc1,-4.1%,?
N#Cc1cc2c(=O)n3ccccc3nc2n(-c2nnc(SCc3ccccc3)s2)c1=O,1.5%,2.7%
CCOc1ccc(NC(=O)CSc2nnc(CNC(=O)c3c(F)cccc3Cl)o2)cc1,-4.9%,1.9%
CC1=N/C(=C\c2ccc([N+](=O)[O-])cc2)C(=O)N1c1ccc(Br)c(C)c1,-3.3%,7.94µM*
O=C(CNC(=O)C1CCCCC1)OCc1cc(=O)oc2ccc3ccccc3c12,3.16µM*,-19.6%
CC(=O)NC(Cc1c[nH]c2ccccc12)C(=O)OCC(=O)Nc1cc(C)on1 (stereo not given),-1.5%,-1.1%
O=[N+]([O-])c1ccc(-c2nc(-c3cccs3)c(-c3cccs3)[nH]2)cc1,-2.4%,31.6µM*
Cc1cccc(C)c1Nc1sc(C(=O)c2ccccc2)c(N)c1S(=O)(=O)c1ccccc1,-1.2%,15.8µM*
N#CCCN(C(=O)CN1C(=O)NC2(CCCC2)C1=O)c1ccccc1F,3.1%,-4.3%
CCc1c(C)sc(NC(=O)c2cc(-c3ccc(OC)c(OC)c3)on2)c1C#N,-3.6%,-8.1%
COc1ccccc1Oc1nc(-c2ccccc2)cc(C)c1S(C)(=O)=O,-10.1%,-6.5%
Cc1cccc2sc(NNC(=O)c3ccc(S(=O)(=O)N4CCCC(C)C4)cc3)nc12 (stereo not given),-0.4%,-23.4%
COc1cc2c(=O)n(Cc3ccco3)c(=O)n(CC(=O)Nc3ccc(F)cc3)c2cc1OC,-4.0%,4.7%
CSc1nnc2c3cc(F)ccc3n(Cc3ccccc3)c2n1,-28.7%,-15.7%
Cc1ccc(SC/C(O)=C(\C#N)c2nc3ccccc3s2)cc1,1.1%,25.1µM*
O=C(c1sc(N2CCOCC2)nc1-c1ccccc1)N1CCCCC1,-1.0%,1.1%
O=C(CCn1c(=O)oc2ccccc21)Nc1nccs1,3.8%,-2.4%
Oc1oc(-c2ccccc2)nc1C=Nc1ccccc1,-9.6%,-9.5%
CCn1c(CCNC(=O)c2ccc(F)cc2)nc2ccccc21,22.4µM*,2.51µM*
N=C(N)SCc1nc2ccccc2c(=O)n1-c1ccccc1,-3.0%,25.1µM*!
FC(F)Sc1ccc(NC(=S)NC2CCC(NC(=S)Nc3ccc(SC(F)F)cc3)CC2)cc1 (stereo not given),2.3%,15.8µM*
Cc1cc(C)c2nc(NC(=O)c3ccc(S(=O)(=O)N4CCCC4)cc3)sc2c1,2.8%,?
SMILES,Cruzain inh Det,Cruzain inh noDet
CCOC(=O)NC1(C(F)(F)F)C(=O)NC(C)=C1C#N (stereo not given),4.6%,2.1%
Cc1c(Nc2ncnc3nc[nH]c23)c(=O)n(-c2ccccc2)n1C,-0.5%,-3.7%
O=C(O)CCCCC1CCSS1 (stereo not given),1.1%,3.8%
CCN(CC)C(=O)CN(c1ccc(C)cc1)S(=O)(=O)c1ccc(SC)cc1,0.0%,1.4%
CCOc1ccc(S(=O)(=O)c2c(C(=O)c3ccc(CC)cc3)cnc3ccc(C)cc23)cc1,-3.6%,20µM*
CCCOC(=O)C1C2C=CC(C2)C1C(=O)OCC(=O)c1ccccc1 (stereo not given),1.4%,0.0%
CC1Cc2ccccc2N1NC(=O)c1ccc(Cl)c(S(N)(=O)=O)c1 (stereo not given),2.5%,11.2%
COc1ccc(Nc2nc3ccccc3nc2-n2nc(C)cc2C)cc1,-2.3%,-4.2%
CCCN(CC1CC1)c1nc(N)c(C#N)c(CC#N)c1C#N,-6.2%,-8.9%
COCCN1Cc2c(sc(C)c2C)N(C(=O)c2ccccc2)C1,-4.1%,6.8%
Nc1c(-c2nc(-c3ccc(F)cc3)cs2)c2ccccn2c1C(=O)c1ccc2c(c1)OCO2,1.1%,-29.0%
Cc1ccc(NC(=O)Cn2c(=O)nc(-c3ccccc3)c3ccccc32)cc1,-0.8%,4.6%
C=C(C)Cn1c(CCNC(=O)CCC)nc2ccccc21,-2.3%,15.8µM*
CCNCc1cc(Cl)cc(OC)c1OC(C)C,0.7%,-2.0%
COc1ccc2cc(C(=O)N/N=C/c3sc4ccccc4c3O)ccc2c1,28.2µM*,?
O=c1c2c(n3nnnc3n1Cc1ccccc1)-c1ccccc1CC21CCCC1,3.7%,25.1µM*
CCc1c(O)cc(=O)n(-c2ccccc2)c1-c1ccccc1,-5.8%,5.2%
O=C(CN1C(=O)c2cccc3cccc1c23)Nc1ccc2c(c1)OCO2,2.0%,-26.2%
Cc1ccc(NC(=O)CN2C(=O)C3(SCC(=O)N3c3cccc(Cl)c3)c3ccccc32)cc1C (stereo not given),-5.4%,20µM*
Cc1cccc(C)c1NC(=O)COc1cccc(/C=N/NC(=O)C(=O)NCc2ccccc2)c1,6.7%,25.1µM*

# Screens deposited in PubChem by National Center for Advancing Translational Sciences (NCATS).
